Source: the supplement of paper PMC13380429

Test system: Vero E6 infected with SARS-CoV-2
Experiment: inhibition of SARS-CoV-2 cytopathic effect; higher = more antiviral protection, active = above 15
Details: 48 h

Measured: inhibition of SARS-CoV-2 cytopathic effect

CC[C@H]1OC(=O)C[C@@H](O)[C@H](C)[C@@H](O[C@@H]2O[C@H](C)[C@@H](O[C@H]3C[C@@](C)(O)[C@@H](O)[C@H](C)O3)[C@H](N(C)C)[C@H]2O)[C@@H](CC=O)C[C@@H](C)C(=O)/C=C/C(C)=C/[C@@H]1CO[C@@H]1O[C@H](C)[C@@H](O)[C@@H](OC)[C@H]1OC
inactive: 1 nM -4.49% | 8.33 nM -1.15% | 100 nM -2.1% | 833.33 nM -0.46% | 10000 nM 4.02%

CC(c1cc2ccccc2s1)N(O)C(N)=O (stereo not given) [zileuton]
inactive: 1 nM -2.05% | 8.33 nM -0.81% | 100 nM 1.43% | 833.33 nM -1.9% | 10000 nM -1.8%

CS(=O)(=O)CCNCc1ccc(-c2ccc3ncnc(Nc4ccc(OCc5cccc(F)c5)c(Cl)c4)c3c2)o1 [lapatinib]
inactive: 1 nM -1.4% | 8.33 nM 0.42% | 100 nM -3.11% | 833.33 nM -11.4% | 10000 nM -7.81%

CCN(CC)CCOc1ccc(Nc2ncc3cc(-c4c(Cl)cccc4Cl)c(=O)n(C)c3n2)cc1
inactive: 1 nM -0.79% | 8.33 nM -0.21% | 100 nM -2.93% | 833.33 nM -9.61% | 10000 nM -31.3%

O=C(O)CC(S)C(=O)O (stereo not given) [mercaptosuccinic-acid]
inactive: 1 nM 0.69% | 8.33 nM 3.36% | 100 nM 4.14% | 833.33 nM 3.72% | 10000 nM -0.09%

O=C(CNC(=O)c1cccc(C(F)(F)F)c1)N[C@@H]1CCN(Cc2ccc(Cl)cc2)C1 [teijin-compound-1]
inactive: 1 nM -1.08% | 8.33 nM -0.19% | 100 nM 0.66% | 833.33 nM -1.99% | 10000 nM -4.88%

O=C(O)CCC(=O)O [succinic-acid]
inactive: 1 nM -0.06% | 8.33 nM -1.83% | 100 nM -1.13% | 833.33 nM -0.66% | 10000 nM 2.3%

CC(C)N(CCNC(=O)CN1CCCC1=O)C(C)C [pramiracetam]
inactive: 1 nM -3.32% | 8.33 nM -1.27% | 100 nM 0.57% | 833.33 nM 3.04% | 10000 nM 0.12%

C[C@H]1C[C@H]2[C@@H]3CCC4=CC(=O)C=C[C@]4(C)[C@H]3C(=O)C[C@]2(C)[C@@]1(O)C(=O)CO [Betapar (Meprednisone)]
inactive: 1 nM 0.88% | 8.33 nM 0.92% | 100 nM 2.1% | 833.33 nM 0.12% | 10000 nM 4.2%

COC(=O)C1=C(C)NC(C)=C(C(=O)OCCN(C)Cc2ccccc2)C1c1cccc([N+](=O)[O-])c1 (stereo not given) [nicardipine]
inactive: 1 nM 0.9% | 8.33 nM 0.28% | 100 nM 0.23% | 833.33 nM -0.11% | 10000 nM -1.36%

CN(C(=O)CN(CCO)CC(=O)N(C)C(C)(C)Cc1ccccc1)C(C)(C)Cc1ccccc1 [oxethazaine]
inactive: 1 nM -2.13% | 8.33 nM -0.95% | 100 nM 0.87% | 833.33 nM -0.57% | 10000 nM -13.9%

Cn1cc(-c2cnn3c(N)c(Br)c([C@@H]4CCCNC4)nc23)cn1
inactive: 1 nM 0.61% | 8.33 nM 0.92% | 100 nM 2.32% | 833.33 nM 2.1% | 10000 nM 0.48%

COC(=O)Nc1ccc2[nH]cc(CCNC(C)=O)c2c1
inactive: 1 nM -2.08% | 8.33 nM -0.32% | 100 nM -1.52% | 833.33 nM -7.74% | 10000 nM -1.85%

C[N+]12CCC(CC1)C(OC(=O)C(O)(c1ccccc1)c1ccccc1)C2 (stereo not given) [clidinium]
inactive: 1 nM -2.04% | 8.33 nM 1.76% | 100 nM -0.23% | 833.33 nM 0.86% | 10000 nM -1.97%

CC#CCC(C)[C@H](O)/C=C/[C@@H]1[C@H]2C/C(=C/CCCC(=O)O)C[C@H]2C[C@H]1O (stereo not given in full) [iloprost]
inactive: 1 nM -0.22% | 8.33 nM -1.1% | 100 nM -0.18% | 833.33 nM -2.21% | 10000 nM -1.94%

CN(C)/C=N/c1c(I)cc(I)c(CCC(=O)O)c1I [iopodic-acid]
inactive: 1 nM -3.57% | 8.33 nM 0.15% | 100 nM -0.76% | 833.33 nM 0.26% | 10000 nM -2.24%

CCOC(CN1CCN(CC(C)C(=O)c2ccccc2)CC1)c1ccccc1 (stereo not given) [eprazinone]
inactive: 1 nM -5.33% | 8.33 nM -3.53% | 100 nM -2.2% | 833.33 nM 1.64% | 10000 nM 0.89%

CC(CN1c2ccccc2Sc2ccccc21)N(C)C (stereo not given) [promethazine]
inactive: 1 nM -0.13% | 8.33 nM -0.16% | 100 nM -1.28% | 833.33 nM 0.5% | 10000 nM 3.03%
